Screens as filed in PubChem.
Dicer processing: inhibitors of human Dicer processing of pre-microRNA. Q9UPY3. cat-ELCCA pre-miR-21 Dicer processing, chemiluminescence; active compounds read high. z-score at 25 µM. actives 6% (n = 47,000); in the data active means z-score above about 3, passing the limit was not always enough;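 further: plate controls were vehicle for no effect and no enzyme for full effect; higher signal means more uncleaved substrate so more Dicer inhibition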
* hit, by the source's call. This is one part of a sample in which hits are shown more often than they occur.

SMILES | Dicer processing
COc1ccc(O)c(C2=NN3C(C2)c2cccc(OC)c2OC3c2ccc(OC)c(OC)c2)c1 (centres undefined) | 0.64
O=C(COc1ccc(Cl)cc1)Nc1ccc(Cl)cn1 | 0.71
Cc1c(CNC(=O)c2cnn3c2NC(c2ccc(Br)cc2)CC3C(F)(F)F)cnn1C (centres undefined) | 0.01
Clc1ccc(-c2cc3ccccc3[nH]2)cc1 | 9.6
O=c1[nH][nH]c2c1cnc1c(F)cc(F)cc12 | -0.24
CC(C(=O)O)c1cccc(Oc2ccccc2)c1 (centres undefined) | -0.07
O=C(NCc1cccs1)c1cc2n(n1)C(C(F)(F)F)CC(c1ccc(F)cc1)N2 (centres undefined) | 1.2
CCCn1c(Cc2ccccc2)nc2ccccc21 | 0.88
Cc1cccn2cc(-c3ccc(NS(=O)(=O)c4ccc(Br)cc4)cc3)nc12 | 7.9*
COc1ccc(-c2cnc(NCc3cccc(Br)c3)n2C)cc1 | 0.84
Cc1sc(NC2=NS(=O)(=O)c3ccccc32)nc1-c1ccc(Cl)cc1 | 3.6*
CSC1=NCC(=O)N1CCc1c[nH]c2ccccc12 | 2.5
COC(=O)c1c(OC)ccc(-n2cccc2)c1OC | -0.54
Cc1ccc2c(C(=O)O)cc(-c3cccc([N+](=O)[O-])c3)nc2c1 | 1.3
O=C1NC(c2ccc(Cl)cc2)Nc2sc3c(c21)CCCC3 (centres undefined) | 0.55
CN(C)CCCn1c(-c2ccccc2)nc(=S)c2c1CC(C)(C)OC2 | -0.37
O=C(O)c1cscc1Sc1ccc(Cl)cc1 | -0.33
Cc1nc(SCC2CC2)[nH]c(=O)c1Cc1ccc(Cl)c(Cl)c1 | -0.96
CC1(C)CC(=O)C2=C(C1)Nc1cc3c(cc1C2c1ccc(Br)cc1)OCO3 (centres undefined) | 4.7*
COc1ccc(/C(C#N)=C/c2cnc(-c3ccccc3)[nH]2)cc1 | 0.2
CSc1c(C#N)c(N)nc2sc(C(=O)c3ccc(F)c(F)c3)c(N)c12 | -3.9
O=C1C2C3C=CC(CC3)C2C(=O)N1Cc1ccccc1 (centres undefined) | 0.77
CN(C)c1ccc(O)c2c1CC1CC3[C@@H](N(C)C)C(=O)C(C(N)=O)=C(O)[C@]3(O)C(=O)C1=C2O (some centres undefined) | 6.1*
CCc1ccc(C2C(C(=O)OCCOC)=C(C)NC3=C2C(=O)CC(c2ccccc2)C3)cc1 (centres undefined) | 1.4
CCOC(=O)N(/N=C/c1sc2ccccc2c1C)SC(Cl)(Cl)Cl | -1.2
SMILES | Dicer processing
CC(=O)NCCc1c(F)cccc1Cl | 1.9
Cn1c(-c2ccc(Br)cc2)cnc1NCc1ccc(F)cc1 | 3.1*
CCOC(=O)c1sc(-c2ccccc2)nc1CSc1ccc(Cl)cc1 | 1.8
Cn1c(=O)c2c(ncn2Cc2ccc(Cl)cc2)n(C)c1=O | -0.04
Cc1cc(O)ccc1Nc1nc(-c2ccccn2)cs1 | 5.4*
Cc1ccc(C2CC(C(F)(F)F)n3ncc(C(=O)NCc4cn(C)nc4C)c3N2)cc1 (centres undefined) | -0.66
Cc1ccc(SC(=O)N2CCOCC2)cc1 | -0.58
COc1cc2c(cc1OC)C(c1ccc(F)cc1)C1=C(CC(C)(C)CC1=O)N2 (centres undefined) | 2
CC(C)NS(=O)(=O)c1ccc(Cl)cc1I | -1.5
CCCOC(=O)C1=C(C)NC2=C(C(=O)CC(c3ccc(OC)cc3)C2)C1c1ccc(OC)cc1OC (centres undefined) | -0.76
COCCCn1c(-c2ccc(Cl)cc2)cc(-c2cccs2)c1-c1ccccc1 | 3.3*
Cn1nnnc1SCCNCc1cc(Br)ccc1OCc1ccc(F)cc1 | 1.3
COc1ccc(C2N=C(N)Nc3nc(=O)c4ccccc4n32)cc1 (centres undefined) | 0.1
CN(/N=C/C=N/Nc1ccccc1)c1ccccc1[N+](=O)[O-] | 0.25
C#CCSc1nc(C)c(Cc2c(F)cccc2Cl)c(=O)[nH]1 | 0.46
S=C(NC1CCCCCCCCCCC1)NC1CC2C=CC1C2 (centres undefined) | -1.1
CSC(N)=Nc1ccc(Cl)c(Cl)c1 | 2.4
COc1cccc(Nc2nc3ccccc3s2)c1 | 0.59
N#Cc1nc(COc2ccccc2Cl)oc1N1CCCC1 | -0.13
Cc1cc(C2(c3ccc(N)c(C)c3)CCCCC2)ccc1N | 3.1*
CCN(CC)c1ccc(NC(=O)c2cccs2)c(N(CC)CC)n1 | 0.65
N#CC(=C1SCCS1)c1ccc(Cl)cc1 | 4.7*
CCOC(=O)c1c(SC)[nH]c2c(C)ccc(Cl)c2c1=O | -1.4
O=C(O)CSC1(SCC(=O)O)CCCCCC1 | 2.3
C/C(=C\c1ccc(N)cc1)c1nc2ccccc2[nH]1 | 3*
SMILES | Dicer processing
COc1ccc(COC(=O)C2=C(C)NC3=C(C(=O)CC(C)(C)C3)C2c2ccncc2)cc1 (centres undefined) | 1.3
NC(=O)c1c(NC(=O)c2ccc(Cl)cc2)sc2c1CCCC2 | -1.1
COC(=O)C(C)Sc1nc(C(=O)C(F)(F)F)c2ccccn12 (centres undefined) | 0.04
CCCCc1c(C)nc(SC)[nH]c1=O | 5.3*
CC(=O)Nc1cccc(-n2nnc(SCC(=O)c3ccc4c(c3)OCCCO4)n2)c1 | 3.1*
O=C1CC(Cc2ccccc2)C(=O)N1c1cccc(Cl)c1 (centres undefined) | 1.8
COC(=O)Cn1nnc(N2CCOCC2)n1 | 0.53
CCCN1C(=O)C2(/C(=C(/O)c3ccc(OCC)cc3)C(=O)C(=O)N2CC2CCCO2)c2ccccc21 (centres undefined) | 0.71
C=CCOC(=O)C1=C(C)NC2=C(C(=O)CC(C)(C)C2)C1c1cc(OC)c(OC)cc1Br (centres undefined) | -0.25
O=C(Nc1ccccc1)C1=NN(c2ccccc2)/C(=C2\C(=O)NN=C2c2ccccc2)S1 | 0.16
Cc1c(NC(=O)CSc2nnc3c4ccccc4n(C)c3n2)c(=O)n(-c2ccccc2)n1C | 3.2*
CCOC(=O)c1sc2nc(-c3ccccc3OC)nc(C)c2c1C | 0.44
COc1cc2ncnc(NC(C)C)c2cc1OC | -0.54
CCCC(=O)N(c1ccc2oc(=O)sc2c1)S(=O)(=O)c1ccc(OCC)cc1 | -0.94
Oc1cccnc1NC(c1ccc(Cl)cc1)c1ccc2cccnc2c1O (centres undefined) | 3.6*
Cc1cc(Cc2ccc(Cl)cc2)c(=O)[nH]n1 | -0.59
Cc1ccc(-c2nc(-c3cccnc3)no2)cc1C | 2
COCCOC(=O)C1=C(C)Nc2nc3ccccc3n2C1c1cccc(C)c1 (centres undefined) | -5.5
Cc1coc(C)c1C(=O)CC1(O)C(=O)N(C)c2ccccc21 (centres undefined) | 3.4*
Clc1ccccc1CN1CCN(Cc2cccnc2)CC1 | 1.4
COc1ccc(-c2nc3c4c5c(sc4ncn3n2)CCCC5)cc1OC | 0.55
CCC(C)(C)NC(=O)Nc1ccc(C)c(NC(=O)NC(C)(C)CC)c1 | 99
Cc1nc(-c2ccccc2)sc1C(=O)Nc1ccc2ccccc2n1 | -0.5
O=C(Nc1cc(C(F)(F)F)ccc1Cl)C(=S)N1CCOCC1 | -0.41
COc1ccc(CC2CCC(=O)CC2)cc1 | -1.3
SMILES | Dicer processing
CCC(C)Cn1c(C)c2c(=O)n(-c3nc4ccccc4s3)[nH]c2cc1=O (centres undefined) | 0.75
CCc1ccc2nc(Nc3nc(CSc4nnc(C)s4)cc(=O)[nH]3)nc(C)c2c1 | 3.1*
Cc1[nH]c2ccccc2c1C1(O)C(=O)N(CCOc2ccccc2)c2ccccc21 (centres undefined) | -1.5
CCC(C)OC(=O)COc1ccc2c(=O)c(Oc3cc(C)ccc3C)coc2c1 (centres undefined) | 7.7
CCSC1=C(C#N)C(c2ccccc2C)C(C(=O)OC)C(=O)N1 (centres undefined) | -0.66
COc1ccc(OC)c(CN2CCN(Cc3c[nH]c4ccccc34)CC2)c1 | 2.6
COc1ccc(O)c(C2=NN3C(C2)c2ccccc2OC3c2ccc(F)cc2)c1 (centres undefined) | 2.4
Cn1c(-c2ccccc2)cnc1NCc1ccc(Br)cc1 | 1.1
N=C1C(c2nc3ccccc3s2)=C(O)CN1Cc1ccccc1 | 0.75
CC1CN(S(=O)(=O)c2cccc(-c3cn4ccccc4n3)c2)CC(C)O1 (centres undefined) | -0.73
